From PubChem BioAssay AID2783 (National Center for Advancing Translational Sciences (NCATS), 2010)
Results filed as inconclusive are left out. Activity calls are given as the source filed them. The call rests on the fitted dose curve; in most records, active means well fitted inhibition curve with a large enough effect in the polarisation, with a control signal flat (not every such curve was filed as active); inconclusive means small, poorly fitted or top-dose-only effect, or effect the other way, or a change in a side signal; inactive means no such curve, though single readings can be large or run the other way; the % refers to the polarisation. Where a SMILES comes first, the peptide text is derived from it. Bridges are numbered along the chain shown (N, C = ends). [ ]: non-standard residue; d: D form. The star is where a group is joined. ξ: configuration not given here. Octanoyl(6-Me) = CCC(C)CCCCC(=O)*; ξThr(3R) = C[C@@H](O)C(N)C(=O)O; dDab = NCC[C@@H](N)C(=O)O; Dab = NCC[CH](N)C(=O)O

molecular target: Histone-lysine N-methyltransferase 2A (Homo sapiens) (UniProt Q03164); experiment: Confirmation of Inhibitors Targeting the Menin-MLL Interaction in MLL Related Leukemias: Competition With Fluorescein Labeled MLL-derived Peptide; settings: Fluorescence polarization, fluorescein-MLL peptide displacement from menin
Excerpt: qHTS Assay for Inhibitors Targeting the Menin-MLL Interaction in MLL Related Leukemias
NIH Chemical Genomics Center [NCGC]
NIH Molecular Libraries Probe Centers Network [MLPCN]
Assay Submitter (PI): Jolanta Grembecka, Tomasz Cierpicki, University of Virginia
Translocations of the MLL (Mixed Lineage Leukemia) gene are frequently found in human leukemias affecting both children and adults. Fusion of MLL to one of more than 60 genes results in generation of oncogenic proteins upregulating Hox genes, which are vital to blood cell development. Patients harboring fusion of the MLL gene suffer from aggressive leukemias and respond poorly to available therapies. All of the oncogenic fusion proteins have a preserved N-terminal fragment of MLL that has been identified to interact with menin. It has been recently discovered that association with menin is critical to the leukemogenic activity of the MLL fusion oncoproteins. Selective targeting of the menin-MLL interaction could provide an attractive therapeutic approach to develop novel drugs for MLL-related leukemias. Small molecules blocking the menin-MLL interaction should reverse the oncogenic potential of MLL fusion proteins.
We have developed and optimized a fluorescence polarization-based assay for the identification of Menin-MLL inhibitors. The assay was run employing two different MLL-derived peptides. The present assay uses a 12 amino acid peptide labeled with fluorescein at its N-terminus. This peptide consists of the menin high affinity binding motif from MLL and is potently bound by menin. Another peptide with a mutated sequence, labeled with Texas Red, was used in parallel as a less stringent screen for inhibitors.
The present assay was run to confirm the activity of hits from the primary screen.
The Menin protein, the MLL-wild type (w.t.) derived peptide (N-terminal 12 amino acids), the MLL-derived peptide labeled with Texas Red and the MLL-w.t. peptide labeled with Fluorescein were kindly supplied by laboratory of Dr. Jolanta Grembecka, University of Virginia. All protein and peptide solutions were stored in single use aliquots at -80C. The Eu3+ Cyrptate-conjugated mouse monoclonal antibody anti-6 Histidine (Eu3+-AB) and the Streptavidin-XL665 conjugate (XL665) were purchased from Cisbio International (Bedford, MA). All antibody and XL665 conjugate solution stocks were stored in single use aliquots at -20C. The Buffer components for all assays were purchased from Sigma-Aldrich (St. Louis, MO) and Invitrogen (Carlsbad, CA).
1. FP reaction buffer: 50 mM Tris-HCl pH 7.5, 50 mM NaCl, 1mM DTT.
Before use, 0.05% BSA is added.
2. Menin protein, MLL-w.t. labeled with fluorescein, MLL-mutant peptide labeled with texas red.
Stored in singe use aliquots at -80C.
3. MLL-w.t. unlabeled peptide as positive control: 10 uM final in FP buffer.
1. Prepare Menin at 200 nM, MLL-w.t.-fluorescein at 25 nM, and MLL-mutant-texas red at 50 nM mixture in FP buffer.
2. Prepare Menin at 200 nM, MLL-w.t.-fluorescein at 25 nM, MLL-mutant-texas red at 50 nM, and 10 uM MLL-w.t. unlabeled mixture in FP buffer.
3. Prepare MLL-w.t.-fluorescein at 25 nM and MLL-mutant-texas red at 50 nM mixture in FP buffer.
3. Dispense 4 ul per well of reagent in step 1 in columns 2, 4 - 48 in a black 1536 well plate, dispense 4 ul per well of reagents from steps 2 and 3 in columns 1 and 3 respectively. Incubate plate at ambient for 15 minutes.
4. Transfer 23 nl per well of compound to plate and incubate at ambient for 1 hr.
5. Read fluorescence polarization for each label using the PerkinElmer Envision.
Envision protocol for fluorescein: FITC FP Dual Enh Mirror, Excitation filter 480, Emission filter (1) P-pol 535, Emission filter (2) S-pol 535
Envision protocol for texas red: FP Dual Enh Mirror, Excitation filter 555, Emission filter (1) P-pol 632, Emission filter (2) S-pol 632
Potency means the concentration at half of the fitted maximal effect.

Histone-lysine N-methyltransferase 2A (Homo sapiens), sequence (Q03164 whole entry, looked up): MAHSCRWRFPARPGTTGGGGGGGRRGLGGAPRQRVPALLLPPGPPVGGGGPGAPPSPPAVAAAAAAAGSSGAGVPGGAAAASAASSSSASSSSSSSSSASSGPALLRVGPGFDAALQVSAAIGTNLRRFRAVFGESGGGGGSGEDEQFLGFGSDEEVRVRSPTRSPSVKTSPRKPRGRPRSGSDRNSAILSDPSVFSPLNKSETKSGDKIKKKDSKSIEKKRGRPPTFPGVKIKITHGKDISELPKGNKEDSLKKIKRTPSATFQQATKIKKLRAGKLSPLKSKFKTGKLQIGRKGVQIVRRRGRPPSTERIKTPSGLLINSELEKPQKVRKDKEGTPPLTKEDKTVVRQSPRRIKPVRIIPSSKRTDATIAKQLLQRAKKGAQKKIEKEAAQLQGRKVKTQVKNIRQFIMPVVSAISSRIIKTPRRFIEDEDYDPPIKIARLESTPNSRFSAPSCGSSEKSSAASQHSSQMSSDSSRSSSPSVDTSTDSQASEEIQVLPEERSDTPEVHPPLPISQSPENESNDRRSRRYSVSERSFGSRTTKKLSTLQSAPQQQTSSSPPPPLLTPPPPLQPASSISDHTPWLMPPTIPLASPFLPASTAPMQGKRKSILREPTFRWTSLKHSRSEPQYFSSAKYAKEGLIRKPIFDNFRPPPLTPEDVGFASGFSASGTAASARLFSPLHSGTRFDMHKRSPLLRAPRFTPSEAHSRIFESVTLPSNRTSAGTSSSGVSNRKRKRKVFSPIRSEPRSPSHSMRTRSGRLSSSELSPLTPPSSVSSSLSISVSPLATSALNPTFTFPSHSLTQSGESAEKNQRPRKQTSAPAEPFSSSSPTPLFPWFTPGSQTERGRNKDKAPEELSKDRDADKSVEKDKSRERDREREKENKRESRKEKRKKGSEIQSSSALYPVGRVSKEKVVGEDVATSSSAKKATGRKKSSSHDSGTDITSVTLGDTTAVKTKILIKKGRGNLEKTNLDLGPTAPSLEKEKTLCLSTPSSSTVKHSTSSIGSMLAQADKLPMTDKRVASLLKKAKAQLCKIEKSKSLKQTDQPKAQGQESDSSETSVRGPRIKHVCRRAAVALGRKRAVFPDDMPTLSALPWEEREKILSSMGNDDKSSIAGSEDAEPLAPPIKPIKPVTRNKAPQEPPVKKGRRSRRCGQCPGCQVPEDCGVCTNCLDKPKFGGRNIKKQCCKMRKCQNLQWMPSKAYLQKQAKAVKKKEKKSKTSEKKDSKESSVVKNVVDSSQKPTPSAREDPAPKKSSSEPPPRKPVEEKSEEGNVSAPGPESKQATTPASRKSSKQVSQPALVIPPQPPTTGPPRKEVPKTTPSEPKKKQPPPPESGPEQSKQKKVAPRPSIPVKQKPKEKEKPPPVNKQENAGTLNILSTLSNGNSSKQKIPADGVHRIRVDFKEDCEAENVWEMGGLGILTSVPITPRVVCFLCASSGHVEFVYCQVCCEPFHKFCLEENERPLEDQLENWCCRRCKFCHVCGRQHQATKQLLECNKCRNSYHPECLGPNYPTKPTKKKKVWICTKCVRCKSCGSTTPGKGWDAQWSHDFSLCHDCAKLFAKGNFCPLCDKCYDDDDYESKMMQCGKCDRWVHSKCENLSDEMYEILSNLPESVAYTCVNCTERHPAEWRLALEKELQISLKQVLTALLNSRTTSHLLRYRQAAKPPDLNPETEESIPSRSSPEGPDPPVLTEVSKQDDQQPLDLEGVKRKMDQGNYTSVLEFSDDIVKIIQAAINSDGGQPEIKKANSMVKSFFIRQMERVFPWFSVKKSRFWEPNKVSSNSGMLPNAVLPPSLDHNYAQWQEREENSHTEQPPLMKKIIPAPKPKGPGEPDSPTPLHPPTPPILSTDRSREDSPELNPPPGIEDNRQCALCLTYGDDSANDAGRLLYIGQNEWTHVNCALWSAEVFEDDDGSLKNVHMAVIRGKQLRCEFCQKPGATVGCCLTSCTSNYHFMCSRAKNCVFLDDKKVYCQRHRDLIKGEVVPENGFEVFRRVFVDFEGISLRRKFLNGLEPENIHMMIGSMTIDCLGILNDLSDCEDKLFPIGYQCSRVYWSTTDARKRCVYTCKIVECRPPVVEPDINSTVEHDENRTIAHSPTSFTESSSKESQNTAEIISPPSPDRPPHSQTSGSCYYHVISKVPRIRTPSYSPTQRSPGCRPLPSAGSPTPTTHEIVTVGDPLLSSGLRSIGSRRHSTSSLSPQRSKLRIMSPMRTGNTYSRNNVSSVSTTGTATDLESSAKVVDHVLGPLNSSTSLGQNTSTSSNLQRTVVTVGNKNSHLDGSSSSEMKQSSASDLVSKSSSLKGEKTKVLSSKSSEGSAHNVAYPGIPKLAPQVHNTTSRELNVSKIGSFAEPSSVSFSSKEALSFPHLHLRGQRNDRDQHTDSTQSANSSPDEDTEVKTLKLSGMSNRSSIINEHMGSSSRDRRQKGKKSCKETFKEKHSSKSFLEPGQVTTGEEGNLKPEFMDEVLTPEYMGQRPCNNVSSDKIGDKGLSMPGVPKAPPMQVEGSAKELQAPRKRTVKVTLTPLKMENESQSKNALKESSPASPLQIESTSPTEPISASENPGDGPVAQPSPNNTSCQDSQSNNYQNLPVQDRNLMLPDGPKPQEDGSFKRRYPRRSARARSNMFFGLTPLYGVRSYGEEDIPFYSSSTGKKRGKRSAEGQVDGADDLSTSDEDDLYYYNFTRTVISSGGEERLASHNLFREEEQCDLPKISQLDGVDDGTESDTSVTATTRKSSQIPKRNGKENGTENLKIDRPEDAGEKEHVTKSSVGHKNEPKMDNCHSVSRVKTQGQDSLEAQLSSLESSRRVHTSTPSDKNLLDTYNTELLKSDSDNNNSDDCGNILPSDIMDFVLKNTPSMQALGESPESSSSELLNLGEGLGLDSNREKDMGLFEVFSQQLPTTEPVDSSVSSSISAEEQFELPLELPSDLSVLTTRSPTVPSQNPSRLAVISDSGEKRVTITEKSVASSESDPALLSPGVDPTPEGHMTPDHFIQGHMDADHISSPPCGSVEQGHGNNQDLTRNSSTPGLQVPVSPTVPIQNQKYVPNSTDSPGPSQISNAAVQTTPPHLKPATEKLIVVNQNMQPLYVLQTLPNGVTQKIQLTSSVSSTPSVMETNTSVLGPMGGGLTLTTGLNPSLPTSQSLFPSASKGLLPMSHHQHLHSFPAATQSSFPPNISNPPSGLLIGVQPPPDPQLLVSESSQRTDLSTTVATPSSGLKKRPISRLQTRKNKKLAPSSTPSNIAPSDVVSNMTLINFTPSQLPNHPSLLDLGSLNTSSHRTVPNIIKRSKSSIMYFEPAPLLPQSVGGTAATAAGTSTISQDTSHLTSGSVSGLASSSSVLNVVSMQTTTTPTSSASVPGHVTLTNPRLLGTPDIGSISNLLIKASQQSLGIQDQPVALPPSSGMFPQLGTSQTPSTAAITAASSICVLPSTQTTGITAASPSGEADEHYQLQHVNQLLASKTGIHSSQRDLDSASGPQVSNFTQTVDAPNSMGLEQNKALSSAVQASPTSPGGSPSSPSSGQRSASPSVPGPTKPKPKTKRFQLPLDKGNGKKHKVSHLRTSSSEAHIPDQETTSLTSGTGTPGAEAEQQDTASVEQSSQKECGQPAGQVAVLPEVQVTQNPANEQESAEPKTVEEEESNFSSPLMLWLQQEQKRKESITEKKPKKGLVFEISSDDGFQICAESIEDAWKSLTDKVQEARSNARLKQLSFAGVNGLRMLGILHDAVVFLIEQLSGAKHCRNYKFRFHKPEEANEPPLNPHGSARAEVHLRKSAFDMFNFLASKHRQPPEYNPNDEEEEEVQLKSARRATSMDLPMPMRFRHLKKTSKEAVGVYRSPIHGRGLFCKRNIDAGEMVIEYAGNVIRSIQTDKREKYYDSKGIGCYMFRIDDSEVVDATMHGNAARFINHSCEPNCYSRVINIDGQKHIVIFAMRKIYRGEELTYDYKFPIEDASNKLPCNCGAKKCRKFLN

Potency, active:
CCCC[n+]1c2ccccc2cc2ccccc21 63.2 µM, Cc1sc2ncnc(NC3CCN(Cc4ccccc4)CC3)c2c1C 63.1 µM, N=C1c2ccccc2CN1c1ccc(N2CCOCC2)c(S(=O)(=O)Nc2ccc(Cl)cc2)c1 71 µM, NC(=NCCCCCCN=C(N)/N=C(\N)Nc1ccc(Cl)cc1)/N=C(\N)Nc1ccc(Cl)cc1 141 µM, CNC[C@H](CC1CCCCC1)NC[C@H](Cc1ccccc1)NCCC12CC3CC(CC(C3)C1)C2 79.4 µM, CC1(C)CN=C(N2CCN(c3ncnc4sc5c(c34)CCCC5)CC2)S1 22.4 µM, CC(=O)NC1C(=O)N(CCN2CCOCC2)c2ccc(C)cc21 (configuration not stated) 79.6 µM, COC(=O)[C@H](C)NC(=O)c1cc2c(cn1)[nH]c1ccccc12 50.2 µM, CCC[n+]1c2ccccc2cc2ccccc21 63.2 µM, O=C(C[N+]12CC[N+](CC(=O)c3ccc(F)cc3)(CC1)CC2)c1ccc(F)cc1 79.4 µM, C[C@H](NC(=O)c1cc2c(cn1)[nH]c1ccccc12)C(=O)O 71 µM, COc1ccccc1NS(=O)(=O)c1cc(N2Cc3ccccc3C2=N)ccc1N1CCOCC1 71 µM, CCC(c1nnnn1Cc1ccc(F)cc1)N1CCN(C2CCCCC2)CC1 (configuration not stated) 126 µM, CCC(C)CCCCC(=O)NC(CCN)C(=O)NC(C(=O)NC(CCN)C(=O)NC1CCNC(=O)C(C(C)O)NC(=O)C(CCN)NC(=O)C(CCN)NC(=O)C(CC(C)C)NC(=O)C(Cc2ccccc2)NC(=O)C(CCN)NC1=O)C(C)O (configuration not stated) ({Octanoyl(6-Me)}-[Dab]T[Dab][Dab][Dab]FL[Dab][Dab]T; lactam 4-C; configuration not given here) 10 µM, CCOc1cc(CNCCc2ccc(S(N)(=O)=O)cc2)ccc1OCc1ccccc1 126 µM, NC(=O)[C@@H]1CCCNc2c(I)cc([N+](=O)[O-])cc2C(=O)N[C@@H](CCCN=C(N)N)C(=O)N[C@@H](CCCN=C(N)N)C(=O)N1 251 µM, Cc1cc2c(N)cccc2nn1 141 µM, COc1ccc(Cn2nnnc2C(c2ccc3ncccc3c2)N2CCN(C3CCCCC3)CC2)cc1 (configuration not stated) 200 µM, CCC(C)CCCCC(=O)N[C@@H](CCN)C(=O)N[C@H](C(=O)N[C@@H](CCN)C(=O)N[C@H]1CCNC(=O)C([C@@H](C)O)NC(=O)[C@@H](CCN)NC(=O)[C@H](CCN)NC(=O)[C@H](CC(C)C)NC(=O)[C@@H](CC(C)C)NC(=O)[C@H](CCN)NC1=O)[C@@H](C)O (stereo partly drawn) ({Octanoyl(6-Me)}-[Dab]T[Dab][Dab][Dab][dL]L[Dab][dDab][ξThr(3R)]; lactam 4-C) 12.6 µM, CCc1cc2c(N3CCN(C(=O)c4ccco4)CC3)ncnc2s1 63.1 µM, c1cc(CN2CCCNCCNCCCNCC2)ccc1CN1CCCNCCNCCCNCC1 31.6 µM, CCCC(c1nnnn1Cc1ccco1)N1CCN(C2CCCC2)CC1 (configuration not stated) 126 µM
